Laboratory results published in PubChem BioAssay AID1347076 (National Center for Advancing Translational Sciences (NCATS), 2019).
The whole screen tested about 400,000 compounds, of which about 13,000 (3.2%) were called active. About 18% were inconclusive and are not listed. The sample holds actives, similar compounds and a random draw of the others, so the mix is not that of the screen. Values without a mark were called inactive. Calls follow the shape of the dose curve; as a rule, active = well fitted cell-killing curve with a large enough effect; inconclusive = small, poorly fitted or top-dose-only effect, or effect the other way; inactive = flat fitted curve, though single readings scatter.

test: qHTS assay for MDR1-selective chemotherapeutics: Primary screen using the drug-selected MDR subline cells KB-V1; settings: KB-V1 MDR cells viability, CellTiter-Glo, 72 h; series mostly up to 46.1 µM; activity change, negative = cytotoxicity: at the top concentration; also: nearly all actives have a fitted effect of over 60% in size
Procedure, shortened: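 Drug-selected KB-V1 cells, grown in DMEM lacking phenol red with 10% FBS, receive compound titrations; after three days at 37 degrees C, surviving cell ATP is quantified by CellTiter-Glo luminescence and responses normalized and curve-fitted.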
% is scaled to controls: 0 for no effect and ±100 for the full control effect; potency is read from the fitted curve at half-maximal effect.

| SMILES | activity change, negative = cytotoxicity [%] | Potency |
| --- | --- | --- |
| Cn1c(=O)c2c(-c3ccccc3Br)n(Cc3ccccc3)cc2n(C)c1=O | 8.21 |  |
| CC(CNC(=O)c1nnc(Cc2cccc(F)c2)o1)c1ccccc1 (stereo not given) | 0 |  |
| CC(C)Cn1c(N)c(C(=O)NCc2cccs2)c2nc3ccccc3nc21 |  | 10.3 µM (active) |
| CCN(CC)CCNC(=O)c1ccc(NC(=O)c2cc(-c3ccncc3)nc3ccccc23)cc1 | -4.9 |  |
| N#Cc1ccc(OCC(=O)Nc2nc(-c3ccccn3)cs2)cc1 | -0.182 |  |
| COC(=O)c1ccc2c(=O)n(CCN3CCOCC3)c(SCC(=O)Nc3cccc(OC)c3)nc2c1 | -15.6 |  |
| CCOC(=O)C1CCN(Cc2nnc(-c3cccc(Br)c3)o2)CC1 | -8.01 |  |
| O=C(NCc1ccco1)c1cccc(-c2ccc3nncn3c2)c1 | -11.8 |  |
| O=C(NC(Nc1nc2ccc([N+](=O)[O-])cc2s1)(C(F)(F)F)C(F)(F)F)c1ccccc1 |  | 0.517 µM (active) |
| CC1(C(=O)NCc2ccc3c(c2)OCO3)CCN1C(=O)Cc1cccs1 (stereo not given) | 2.58 |  |
| COc1cc(OC)cc(C(=O)NC(C(=O)N2CCC2)C(C)C)c1 (stereo not given) | -1.52 |  |
| C[C@H]1CN([C@@H](C)CO)C(=O)c2cc(-c3cccc(F)c3)cnc2O[C@@H]1CN(C)S(C)(=O)=O | 3.71 |  |
| COc1ccc(CCNC(=O)/C(C#N)=C2\N=C(NC(=O)c3cccs3)c3ccccc32)cc1 |  | 10.3 µM (active) |
| COC(=O)C1=CN(c2c(C)cc(C)cc2C)C(N)=C(C#N)C1c1cccc(F)c1 (stereo not given) | -19.9 |  |
| C/C=C/C(=O)Nc1ccc(N2CCN(c3ccc(C(F)(F)F)cn3)CC2)nc1 | 4 |  |
| COc1cccc(CNC(=O)c2cccnc2Sc2ccc(Cl)cc2)c1 | 18.3 |  |
| COc1ccc(OC)c(NC(=O)CN(C)CCOc2ccc(Br)cc2)c1 | -8.21 |  |
| CCOc1cccc(-c2nn3c(-c4ccccn4)nnc3s2)c1 |  | 5.17 µM (active) |
| C[C@H](CO)N1C[C@H](C)[C@@H](CN(C)C(=O)c2cccc(F)c2)Oc2cc(-c3cncnc3)ccc2S1(=O)=O | -5.26 |  |
| C=CCn1c(SCc2c(C)noc2C)nc2sc3c(c2c1=O)CCC(C)C3 (stereo not given) |  | 4.61 µM (active) |
| COCOc1cccc(CN2CCC(C)(Oc3ccc(SC)cc3)C2)c1 (stereo not given) | -12.9 |  |
| Cc1cc(F)ccc1NS(=O)(=O)c1ccc(-n2cccn2)cc1 | -19.7 |  |
| Cc1ccccc1CN1CCN(C(=O)c2cccc(F)c2)CC1 | -5.87 |  |
| CCc1nnc2c3ccccc3nc(N3CCN(c4ccc(C)cc4C)CC3)n12 | 11 |  |
| O=[N+]([O-])c1ccccc1OCCCCN1CCCCC1 | -24.1 |  |
| CN1CC(c2ccccc2)C2(COc3ccccc3C2=O)C12C(=O)Nc1ccccc12 (stereo not given) |  | 20.6 µM (active) |
| C[C@H]1CN([C@@H](C)CO)C(=O)CCCn2cc(nn2)CO[C@@H]1CN(C)S(=O)(=O)c1ccc(-n2cccn2)cc1 | 0 |  |
| CCN1CCN(c2ccc(/C=C/c3ccnc4ccccc34)cc2)CC1 | 0 |  |
| COc1ccc(C(O)c2nc(-c3ccc(OC)nc3)cs2)cc1 (stereo not given) | -18.5 |  |
| CC(C)(C)C(=O)Nc1cccc(-c2ccc[nH]2)n1 |  | 16.4 µM (active) |
